mHTT-CaM PPI inh: mHTT-calmodulin interaction abrogation; AlphaScreen His-mHTT/GST-CaM binding, luminescence; 3.6% of 190,000 active; inhibition, % at 15 µM; AID 1671202
Pf apPOL inh: Pf-apPOL DNA polymerase inhibition; Recombinant Pf-apPOL, molecular beacon fluorescence, 1.5 h; inhibition, % at 10 µM; 0.25% of 210,000 active; AID 1794808
Numbers stand for hits. Only some compounds are listed: those with a hit (about 3.6% of all), similar ones and a draw of the others. Cut-off read from the data, not from the text of the source: active = inhibition above about 50%; inactive = the rest.

What do the screens show for `CCCCCCCCCCOC[N+](CC)(CC)c1ccccc1`?
mHTT-CaM PPI inh: inactive

How did CCn1cc(C2=CCN(C(=O)Nc3cc(OC)ccc3OC)CC2)c2cccnc21 do in these assays?
mHTT-CaM PPI inh: inactive; Pf apPOL inh: inactive

Results for CN(C(=O)c1ccc(OC(F)(F)F)cc1)C1CCCCC1 ?
Pf apPOL inh: inactive

What do the screens show for `O=C(NC1CC1)c1cccc(OCC2CCCN(C(=O)c3ccoc3)C2)c1` (stereo unspecified)?
mHTT-CaM PPI inh: inactive; Pf apPOL inh: inactive

What do the screens show for `Nc1nnc(-c2ccccc2)s1`?
mHTT-CaM PPI inh: inactive; Pf apPOL inh: inactive

How did O=C(CCC(=O)N1CC2CCCN2c2ccccc21)NCCc1ccccc1Cl (stereo unspecified) do in these assays?
mHTT-CaM PPI inh: 53.5; Pf apPOL inh: inactive

Results for Cn1nc(C(=O)NCc2ccc(F)cc2)c2c1CCN(C(=O)C1CC1)C2 ?
mHTT-CaM PPI inh: inactive; Pf apPOL inh: inactive

Results for Cc1cccc(CSc2nc3c(c(=O)[nH]2)CN(Cc2ccc(F)cc2)CC3)c1 ?
mHTT-CaM PPI inh: inactive; Pf apPOL inh: inactive

Results for O=C(NC1CC1)c1ccc(OCC2CCCN2C(=O)c2c(F)cccc2F)cc1 (stereo unspecified) ?
mHTT-CaM PPI inh: inactive; Pf apPOL inh: inactive

How did COc1nccnc1NC1CCN(C(=O)CNC(C)=O)CC1 do in these assays?
mHTT-CaM PPI inh: inactive; Pf apPOL inh: inactive

What do the screens show for `COc1cc(S(=O)(=O)NCc2ccc3c(c2)OCO3)c(OC)cc1Br`?
mHTT-CaM PPI inh: inactive; Pf apPOL inh: inactive

Results for COc1cccc(CC(=O)N2CCC(c3noc(-c4cccc(OC)c4)n3)CC2)c1 ?
mHTT-CaM PPI inh: inactive; Pf apPOL inh: inactive

What do the screens show for `Cc1ccc(CCNC(=O)CN2N=C(c3ccc(Cl)cc3)CCC2=O)cc1`?
mHTT-CaM PPI inh: 65.0; Pf apPOL inh: inactive

How did COc1cc(Br)c(Cc2nc3ccccc3[nH]2)cc1OC do in these assays?
mHTT-CaM PPI inh: inactive; Pf apPOL inh: inactive

Results for Cc1ccc(C2CC(C(F)(F)F)n3ncc(C(=O)Nc4cc(Cl)ccc4O)c3N2)cc1 (stereo unspecified) ?
mHTT-CaM PPI inh: inactive; Pf apPOL inh: inactive

What do the screens show for `COc1ccc(Nc2nc(Cl)nc(Nc3ccc(OC)c(OC)c3)n2)cc1OC`?
mHTT-CaM PPI inh: inactive; Pf apPOL inh: inactive

How did Cc1ccc(C)c(C(=O)N(CCn2cccn2)c2nc3c(F)cccc3s2)c1 do in these assays?
mHTT-CaM PPI inh: inactive; Pf apPOL inh: inactive

Results for CC(=O)N1CCc2[nH]c3ccc(C(=O)NCc4ccc(N5CCN(C)CC5)cc4)cc3c2C1 ?
mHTT-CaM PPI inh: inactive; Pf apPOL inh: inactive

Results for Cc1ccc(/C=C/NC(=O)c2ccco2)cc1C ?
mHTT-CaM PPI inh: 76.7; Pf apPOL inh: inactive

What do the screens show for `COc1ccc(NC(=S)NN=Cc2ccc(Cl)cc2)cc1`?
Pf apPOL inh: inactive

How did NC(=S)N/N=C/c1cc(Br)cc(Br)c1O do in these assays?
mHTT-CaM PPI inh: active

Results for O=C1C(N2CCCC2)=C(N2CCN(S(=O)(=O)c3ccccc3)CC2)C(=O)c2ccccc21 ?
mHTT-CaM PPI inh: 80; Pf apPOL inh: inactive

What do the screens show for `CNC(=O)c1ccc2c(c1)N(C(=O)c1ccc(OC)cc1)CC2`?
mHTT-CaM PPI inh: 100.0; Pf apPOL inh: inactive

How did CCOC(CCNS(=O)(=O)c1cc(Br)cc2c1N(C(=O)CC)CC2)OCC do in these assays?
mHTT-CaM PPI inh: inactive; Pf apPOL inh: inactive

How did COc1ccc(C(O)=C2C(=O)C(=O)N(c3nnc(C)s3)C2c2ccc(Cl)c(Cl)c2)cc1 (stereo unspecified) do in these assays?
mHTT-CaM PPI inh: 99.5; Pf apPOL inh: inactive

Results for COc1ccc(CCNC(=O)CCN2N=C(c3ccc(C)cc3)CCC2=O)cc1OC ?
mHTT-CaM PPI inh: 87; Pf apPOL inh: inactive

What do the screens show for `CCn1cnc2cc(NCc3ccc(Cl)cc3)ccc21`?
mHTT-CaM PPI inh: inactive; Pf apPOL inh: inactive

Results for O=C(NCc1ccc(F)cc1)c1ccc2c(c1)NC(=O)C1CCCCN21 (stereo unspecified) ?
mHTT-CaM PPI inh: inactive; Pf apPOL inh: inactive

What do the screens show for `CC(C)N(CC#CCNC(=O)c1cccc(Cl)c1)C(C)C`?
mHTT-CaM PPI inh: inactive; Pf apPOL inh: inactive

Results for N#CCC[C@H]1CC[C@]2(CCCN(Cc3ccc(Br)cc3)C2)O1 ?
mHTT-CaM PPI inh: 88.6; Pf apPOL inh: inactive

How did CC(C)C(=O)NC(c1ccco1)c1cc(Cl)c2cccnc2c1O (stereo unspecified) do in these assays?
mHTT-CaM PPI inh: inactive; Pf apPOL inh: inactive

What do the screens show for `CC1C(=O)N(Cc2cn(Cc3ccco3)nn2)CCS(=O)(=O)N1Cc1ccc(-c2cccnc2)cc1` (stereo unspecified)?
mHTT-CaM PPI inh: inactive; Pf apPOL inh: inactive

What do the screens show for `COC(=O)C1=C(N)Oc2c(oc(CO)cc2=O)C1c1ccc(Cl)c(Cl)c1` (stereo unspecified)?
mHTT-CaM PPI inh: 69.8; Pf apPOL inh: inactive

Results for CC(=O)N1CCc2[nH]c3ccc(C(=O)NCc4ccc(F)cc4)cc3c2C1 ?
mHTT-CaM PPI inh: 72.0; Pf apPOL inh: inactive

Results for OCCNc1nc(N2CCCCC2)nc(N2CCCCC2)n1 ?
mHTT-CaM PPI inh: inactive

How did Cc1cccc(N=Cc2c(C)c(C#N)c3[nH]c4ccccc4n3c2=O)c1C do in these assays?
mHTT-CaM PPI inh: inactive; Pf apPOL inh: inactive

Results for CC1=C(C(=O)Nc2cc(C)ccn2)C(c2ccsc2)C2=C(CCCC2=O)N1 (stereo unspecified) ?
mHTT-CaM PPI inh: inactive; Pf apPOL inh: inactive

Results for CN(C)/C=C1\C(=O)N(c2ccc([N+](=O)[O-])cc2)N=C1c1ccccc1 ?
mHTT-CaM PPI inh: inactive; Pf apPOL inh: 59.0

How did CCC(=O)Nc1cccc(-c2noc(C3CCN(C(=O)c4ccc(C)c(C)c4)CC3)n2)c1 do in these assays?
mHTT-CaM PPI inh: inactive; Pf apPOL inh: inactive

Results for COc1ccccc1CNC(=O)CN(C)S(=O)(=O)c1ccc2[nH]c3c(c2c1)CCCC3 ?
mHTT-CaM PPI inh: 58; Pf apPOL inh: inactive

What do the screens show for `COCCCNC(=O)c1c(F)ccc(S(=O)(=O)N2CCCCCC2)c1F`?
mHTT-CaM PPI inh: inactive; Pf apPOL inh: inactive

How did O=c1oc2c(-c3ccc(Cl)cc3)cc(O)cc2s1 do in these assays?
mHTT-CaM PPI inh: 80.0; Pf apPOL inh: inactive

How did COc1ccc(S(=O)(=O)Nc2cc3sc(=O)oc3c3ccccc23)cc1 do in these assays?
mHTT-CaM PPI inh: 100.3; Pf apPOL inh: inactive

How did COC(=O)C(C)Oc1ccc2c(c1)OC(=Cc1cccc(Cl)c1)C2=O (stereo unspecified) do in these assays?
mHTT-CaM PPI inh: inactive; Pf apPOL inh: inactive

How did O=C(Cn1cnc2c(oc3ccccc32)c1=O)Nc1cc(F)ccc1F do in these assays?
mHTT-CaM PPI inh: inactive; Pf apPOL inh: inactive

How did CCN1CCN(CC(O)COCCOc2cccc(OC)c2)CC1 (stereo unspecified) do in these assays?
mHTT-CaM PPI inh: inactive; Pf apPOL inh: inactive

How did CCN(CC)CC(=O)N1CCCc2c1c(=O)oc1ccc(OCc3ccccc3)cc21 do in these assays?
mHTT-CaM PPI inh: inactive; Pf apPOL inh: inactive

How did COc1cccc2sc(N3CCN(c4ccccc4)CC3)nc12 do in these assays?
mHTT-CaM PPI inh: inactive; Pf apPOL inh: inactive

Results for CC(=O)N1c2c(cc(Br)cc2S(=O)(=O)N2CCc3ccccc3C2)CC1C (stereo unspecified) ?
mHTT-CaM PPI inh: 58; Pf apPOL inh: inactive

How did CN1C(=O)c2cccnc2Sc2cc(C(=O)NCc3cccc(Cl)c3)ccc21 do in these assays?
mHTT-CaM PPI inh: 52; Pf apPOL inh: inactive

What do the screens show for `CC(C)C(=O)Oc1coc(CSc2nnc(NC(=O)c3cccs3)s2)cc1=O`?
mHTT-CaM PPI inh: 82; Pf apPOL inh: 74

Screening results: PubChem, University of Kansas High Throughput Screening Laboratory
